# According to the supplement of paper PMC7393113:
# Counter-ions that a name gives are not always drawn. ± gives the standard deviation of the averaged measurements.
# Tested on: iBMDM (immortalised mouse bone-marrow-derived macrophages), LPS-stimulated
# Assay: mitochondrial superoxide (MitoSOX fluorescence) fold increase over unstimulated control; higher = more LPS-induced mitochondrial ROS (less inhibition)
# Conditions: inhibitor concentration: 500 nM, LPS: 100 ng/ml
# How it was run: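 After 20 h in phenol-red-free 1% FCS/DMEM in black 96-well plates, immortalised mouse bone-marrow-derived macrophages were exposed to kinase inhibitors (500 nM) for 30 min, 1 μM MitoSox for 10 min and then LPS (100 ng/ml). A ClarioStar plate reader recorded fluorescence at 510/580 nm every 60 min for 4 h. The reported mitochondrial superoxide is the mean fold induction versus untreated macrophages over triplicate wells.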
Compound,mitochondrial superoxide (time after LPS: 1 h),mitochondrial superoxide (time after LPS: 2 h),mitochondrial superoxide (time after LPS: 4 h)
C=CC(=O)Nc1cccc(Sc2nc(Nc3ccc(N4CCN(C)CC4)cc3)ncc2Cl)c1,1.24 ± 0.09,1.26 ± 0.035,1.26 ± 0.032
NC(=O)c1ncn([C@@H]2O[C@H](CO)[C@@H](O)[C@H]2O)c1N [Acadesine],1.108 ± 0.0017,1.2 ± 0.043,1.36 ± 0.027
"CO[C@H]1C[C@@H]2CC[C@@H](C)[C@@](O)(O2)C(=O)C(=O)N2CCCC[C@H]2C(=O)O[C@H]([C@H](C)C[C@@H]2CC[C@@H](OP(C)(C)=O)[C@H](OC)C2)CC(=O)[C@H](C)/C=C(\C)[C@@H](O)[C@@H](OC)C(=O)[C@H](C)C[C@H](C)/C=C/C=C/C=C/1C [Ridaforolimus (Deforolimus, MK-8669)]",1.55 ± 0.087,1.592 ± 0.0072,1.78 ± 0.04
NC(=O)c1cnc(N[C@@H]2CCCC[C@@H]2N)nc1Nc1cccc(-n2nccn2)c1,1.38 ± 0.058,1.57 ± 0.08,1.71 ± 0.11
Cc1ccc(Nc2nccc(N(C)c3ccc4c(C)n(C)nc4c3)n2)cc1S(N)(=O)=O,1.46 ± 0.059,1.563 ± 0.0056,1.65 ± 0.11
CC(C)NC[C@@H](C(=O)N1CCN(c2ncnc3c2[C@H](C)C[C@H]3O)CC1)c1ccc(Cl)cc1,1.25 ± 0.045,1.49 ± 0.11,1.7 ± 0.094
CNC(=O)c1ccccc1Nc1nc(Nc2ccc(N3CCOCC3)cc2OC)ncc1Cl,1.12 ± 0.084,1.11 ± 0.056,1.23 ± 0.081
COc1cc2nccc(Oc3ccc(NC(=O)Nc4cc(C)on4)c(Cl)c3)c2cc1OC [Tivozanib (AV-951)],1.14 ± 0.031,1.17 ± 0.037,1.24 ± 0.024
C[C@H](Nc1ncnc2nc[nH]c12)c1cc2cccc(Cl)c2c(=O)n1-c1ccccc1,1.09 ± 0.045,1.2 ± 0.032,1.31 ± 0.023
O=C1NC(=O)/C(=C/c2ccc3c(c2)OC(F)(F)O3)S1,1.26 ± 0.032,1.4 ± 0.033,1.51 ± 0.068
Cc1ccccc1-n1c(Cn2nc(-c3cccc(O)c3)c3c(N)ncnc32)nc2cccc(C)c2c1=O,1.28 ± 0.017,1.34 ± 0.033,1.42 ± 0.034
COc1cc(Nc2nc3ccccc3nc2NS(=O)(=O)c2ccc(NC(=O)c3ccc(C)c(OC)c3)cc2)cc(OC)c1,1.17 ± 0.022,1.23 ± 0.06,1.33 ± 0.061
NC(=O)Nc1sc(-c2ccc(F)cc2)cc1C(N)=O,1.15 ± 0.055,1.2 ± 0.045,1.33 ± 0.06
Cn1cc(C2=C(c3cn(CCCSC(=N)N)c4ccccc34)C(=O)NC2=O)c2ccccc21 [Ro 31-8220 Mesylate],1.57 ± 0.051,1.6 ± 0.0078,1.79 ± 0.12
COc1cc(N2CCC(N(C)C)CC2)ccc1Nc1ncc(Cl)c(Nc2ccccc2P(C)(C)=O)n1,1.15 ± 0.031,1.27 ± 0.11,1.33 ± 0.076
CCS(=O)(=O)Nc1ccc2[nH]c(O)c(C(=Nc3ccc(CN4CCCCC4)cc3)c3ccccc3)c2c1 [Hesperadin],1.1 ± 0.02,1.13 ± 0.031,1.28 ± 0.046
CCn1c(N)c(C(=O)NC)c(=O)c2ccc(C#CC(C)(O)COC)nc21 (configuration not stated),1.11 ± 0.027,1.22 ± 0.042,1.33 ± 0.051
Cc1cc(O)c2c(c1)C(=O)c1cccc(O)c1C2=O [Chrysophanic Acid],1.29 ± 0.11,1.36 ± 0.097,1.48 ± 0.022
CC(C)(C)Cn1c(N)nc2ccc(-c3[nH]c(C(C)(C)C)nc3-c3ccc(F)cc3)nc21,1.111 ± 0.0047,1.17 ± 0.032,1.33 ± 0.066
